For some assays here: Measured potencies and affinities stand elsewhere.
Tests used:
Design in all cases: scale not given: direction of the effect not stated beside the values
[1] = target: Protein translocase subunit SecA (Escherichia coli (strain K12)) (UniProt P10408); test: Assay to Identify E. coli SecA ATPase Inhibitors; type: functional; settings: 30 µM
[2] = target: T1, Ubiquitin-activating enzyme e1, putative (Leishmania donovani (strain BPK282A1)) (UniProt E9BSI1); test: Leishmania donovani Ubiquitin Activating Enzyme (LdE1); type: functional; settings: 30 µM
T1 sequence (whole entry): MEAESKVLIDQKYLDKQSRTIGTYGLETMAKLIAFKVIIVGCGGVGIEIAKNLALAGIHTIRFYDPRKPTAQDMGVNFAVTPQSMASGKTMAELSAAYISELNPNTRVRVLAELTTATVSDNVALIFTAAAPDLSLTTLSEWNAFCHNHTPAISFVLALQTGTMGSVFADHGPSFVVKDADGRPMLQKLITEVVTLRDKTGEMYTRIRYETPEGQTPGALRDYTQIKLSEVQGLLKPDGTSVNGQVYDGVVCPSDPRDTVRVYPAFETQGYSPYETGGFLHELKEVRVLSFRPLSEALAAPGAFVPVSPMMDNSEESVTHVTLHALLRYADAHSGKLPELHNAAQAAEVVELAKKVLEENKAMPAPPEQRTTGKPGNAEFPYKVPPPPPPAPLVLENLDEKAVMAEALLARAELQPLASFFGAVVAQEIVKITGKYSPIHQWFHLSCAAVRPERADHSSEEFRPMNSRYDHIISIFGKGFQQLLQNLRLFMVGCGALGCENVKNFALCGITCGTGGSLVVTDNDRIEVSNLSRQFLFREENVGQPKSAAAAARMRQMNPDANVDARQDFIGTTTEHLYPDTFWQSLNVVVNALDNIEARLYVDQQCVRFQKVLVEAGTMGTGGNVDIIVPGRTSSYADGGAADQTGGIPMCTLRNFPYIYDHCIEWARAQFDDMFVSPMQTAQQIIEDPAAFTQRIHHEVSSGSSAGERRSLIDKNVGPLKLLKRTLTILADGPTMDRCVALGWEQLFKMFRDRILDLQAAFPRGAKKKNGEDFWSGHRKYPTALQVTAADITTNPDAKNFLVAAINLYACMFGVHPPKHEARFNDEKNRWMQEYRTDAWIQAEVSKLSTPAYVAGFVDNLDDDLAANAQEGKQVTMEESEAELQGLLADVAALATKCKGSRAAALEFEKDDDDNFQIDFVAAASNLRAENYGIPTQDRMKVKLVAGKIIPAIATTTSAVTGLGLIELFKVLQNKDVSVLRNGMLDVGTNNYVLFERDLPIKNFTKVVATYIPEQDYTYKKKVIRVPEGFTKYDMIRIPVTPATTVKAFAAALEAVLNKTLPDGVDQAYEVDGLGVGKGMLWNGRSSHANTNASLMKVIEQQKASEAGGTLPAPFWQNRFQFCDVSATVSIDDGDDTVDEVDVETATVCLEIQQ

[3] = target: AMP-activated protein kinase, AMPK (Homo sapiens) (UniProt P54646+O43741+P54619+Q9UGJ0+Q9Y478+Q13131+Q9UGI9); test: AMP-dependent Kinase enzyme assay. An in vitro enzyme assay that detects ADP turnover that is directly proportional to AMPK activity. This uses naive AMPK that is activated during the assay with MK-8722; type: functional; settings: 30 µM
[4] = target: Sialic acid-binding Ig-like lectin 9 (Homo sapiens) (UniProt Q9Y336); test: Hs-Siglec9 ALPHAscreen SOP 20170721; settings: 10 µM
Sialic acid-binding Ig-like lectin 9 (Homo sapiens), sequence (Q9Y336 whole entry): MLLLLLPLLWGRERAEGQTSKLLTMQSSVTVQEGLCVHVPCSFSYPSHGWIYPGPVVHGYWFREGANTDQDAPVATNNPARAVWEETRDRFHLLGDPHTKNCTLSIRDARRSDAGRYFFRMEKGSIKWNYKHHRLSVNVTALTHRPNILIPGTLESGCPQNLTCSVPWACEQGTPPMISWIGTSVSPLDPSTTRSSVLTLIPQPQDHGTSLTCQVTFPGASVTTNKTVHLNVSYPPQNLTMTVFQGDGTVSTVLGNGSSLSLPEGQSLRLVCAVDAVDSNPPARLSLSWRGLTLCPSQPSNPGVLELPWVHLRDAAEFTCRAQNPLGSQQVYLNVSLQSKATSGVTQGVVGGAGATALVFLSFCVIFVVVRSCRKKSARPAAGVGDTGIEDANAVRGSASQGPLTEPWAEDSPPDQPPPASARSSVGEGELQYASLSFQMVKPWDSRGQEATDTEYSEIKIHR

Trypanosoma cruzi = test: Trypanosoma cruzi phosphomannomutase and mannose-1-phosphate guanylyltransferase assay; type: functional; settings: 10 µM
[5] = target: T2, Arginase-2, mitochondrial (Homo sapiens) (UniProt P78540); test: in vitro enzyme assay to detect the production of urea directly proportional to the activity of Arginase II; type: functional; settings: 33.3 µM; further: in the data most compounds retested in dose-response had high values
T2 sequence (whole entry): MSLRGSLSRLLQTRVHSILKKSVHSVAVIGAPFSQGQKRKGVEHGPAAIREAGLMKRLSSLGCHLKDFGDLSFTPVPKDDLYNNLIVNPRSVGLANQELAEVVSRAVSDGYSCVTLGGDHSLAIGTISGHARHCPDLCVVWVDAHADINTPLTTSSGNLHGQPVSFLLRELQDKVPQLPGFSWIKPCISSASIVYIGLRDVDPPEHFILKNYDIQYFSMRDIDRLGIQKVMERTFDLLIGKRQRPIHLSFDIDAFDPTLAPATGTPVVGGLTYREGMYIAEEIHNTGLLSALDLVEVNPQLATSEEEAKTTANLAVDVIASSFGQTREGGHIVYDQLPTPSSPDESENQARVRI

[6] = target: T3, Proteasome subunit beta (Trypanosoma cruzi) (UniProt O96673); test: Trypanosoma cruzi proteasome chymotrypsin-like activity (TcProtChymo) assay.; further: in the data most compounds retested in dose-response had high values; type: functional; settings: 9.37 µM
T3 sequence (whole entry): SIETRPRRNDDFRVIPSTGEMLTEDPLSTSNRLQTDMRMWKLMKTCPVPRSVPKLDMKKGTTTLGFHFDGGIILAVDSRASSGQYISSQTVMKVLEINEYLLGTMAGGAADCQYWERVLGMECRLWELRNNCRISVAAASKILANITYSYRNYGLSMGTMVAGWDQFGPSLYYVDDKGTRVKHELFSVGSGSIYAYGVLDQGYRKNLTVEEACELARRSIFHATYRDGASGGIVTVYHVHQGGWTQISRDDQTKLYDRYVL

Homo sapiens = species: Homo sapiens; test: To identify inhibition of the IFN signalling (Jak-Stat) pathway via expression of an eGFP reporter gene under the control of an IFN-stimulated response element (ISRE) containing MxA promoter.; type: functional; settings: 30 µM
[7] = target: T4, Tyrosyl-tRNA synthetase, putative (Trypanosoma cruzi (strain CL Brener)) (UniProt Q4DSP6); test: Trypanosoma cruzi tyrosyl tRNA synthetase (TcYRS) _High Tyrosine SOP; type: functional; settings: 30 µM; further: in the data most compounds retested in dose-response had high values
T4 sequence (whole entry): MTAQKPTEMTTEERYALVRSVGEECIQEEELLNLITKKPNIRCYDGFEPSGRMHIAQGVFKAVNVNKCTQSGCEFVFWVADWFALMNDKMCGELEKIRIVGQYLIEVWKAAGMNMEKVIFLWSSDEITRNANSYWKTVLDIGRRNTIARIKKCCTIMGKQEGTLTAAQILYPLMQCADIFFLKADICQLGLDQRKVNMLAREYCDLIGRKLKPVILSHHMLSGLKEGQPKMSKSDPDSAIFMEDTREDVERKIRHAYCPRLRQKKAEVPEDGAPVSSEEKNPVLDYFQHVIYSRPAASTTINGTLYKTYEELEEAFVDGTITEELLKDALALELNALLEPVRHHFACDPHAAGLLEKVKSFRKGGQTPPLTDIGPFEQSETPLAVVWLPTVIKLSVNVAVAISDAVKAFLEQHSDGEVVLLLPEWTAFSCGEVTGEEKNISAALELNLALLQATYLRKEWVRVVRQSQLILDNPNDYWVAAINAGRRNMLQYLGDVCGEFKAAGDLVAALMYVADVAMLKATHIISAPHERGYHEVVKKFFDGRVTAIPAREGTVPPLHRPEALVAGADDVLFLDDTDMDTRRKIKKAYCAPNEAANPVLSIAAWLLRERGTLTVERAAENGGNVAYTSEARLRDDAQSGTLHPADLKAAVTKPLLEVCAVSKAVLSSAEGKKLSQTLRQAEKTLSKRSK

[8] = target: T4, Tyrosyl-tRNA synthetase, putative (Trypanosoma cruzi (strain CL Brener)); test: Trypanosoma cruzi tyrosyl tRNA synthetase (TcYRS) SOP; type: functional; settings: 30 µM
[9] = target: Chromo domain-containing protein 1 (Saccharomyces cerevisiae (strain ATCC 204508 / S288c) (Baker's yeast)) (UniProt P32657); test: ScCHD-1 Enzyme Inhibition Assay; type: functional; settings: 30 µM; further: in the data most compounds retested in dose-response had high values
Chromo domain-containing protein 1 (Saccharomyces cerevisiae (strain ATCC 204508 / S288c) (Baker's yeast)), sequence (P32657 whole entry, the tested form may be a part): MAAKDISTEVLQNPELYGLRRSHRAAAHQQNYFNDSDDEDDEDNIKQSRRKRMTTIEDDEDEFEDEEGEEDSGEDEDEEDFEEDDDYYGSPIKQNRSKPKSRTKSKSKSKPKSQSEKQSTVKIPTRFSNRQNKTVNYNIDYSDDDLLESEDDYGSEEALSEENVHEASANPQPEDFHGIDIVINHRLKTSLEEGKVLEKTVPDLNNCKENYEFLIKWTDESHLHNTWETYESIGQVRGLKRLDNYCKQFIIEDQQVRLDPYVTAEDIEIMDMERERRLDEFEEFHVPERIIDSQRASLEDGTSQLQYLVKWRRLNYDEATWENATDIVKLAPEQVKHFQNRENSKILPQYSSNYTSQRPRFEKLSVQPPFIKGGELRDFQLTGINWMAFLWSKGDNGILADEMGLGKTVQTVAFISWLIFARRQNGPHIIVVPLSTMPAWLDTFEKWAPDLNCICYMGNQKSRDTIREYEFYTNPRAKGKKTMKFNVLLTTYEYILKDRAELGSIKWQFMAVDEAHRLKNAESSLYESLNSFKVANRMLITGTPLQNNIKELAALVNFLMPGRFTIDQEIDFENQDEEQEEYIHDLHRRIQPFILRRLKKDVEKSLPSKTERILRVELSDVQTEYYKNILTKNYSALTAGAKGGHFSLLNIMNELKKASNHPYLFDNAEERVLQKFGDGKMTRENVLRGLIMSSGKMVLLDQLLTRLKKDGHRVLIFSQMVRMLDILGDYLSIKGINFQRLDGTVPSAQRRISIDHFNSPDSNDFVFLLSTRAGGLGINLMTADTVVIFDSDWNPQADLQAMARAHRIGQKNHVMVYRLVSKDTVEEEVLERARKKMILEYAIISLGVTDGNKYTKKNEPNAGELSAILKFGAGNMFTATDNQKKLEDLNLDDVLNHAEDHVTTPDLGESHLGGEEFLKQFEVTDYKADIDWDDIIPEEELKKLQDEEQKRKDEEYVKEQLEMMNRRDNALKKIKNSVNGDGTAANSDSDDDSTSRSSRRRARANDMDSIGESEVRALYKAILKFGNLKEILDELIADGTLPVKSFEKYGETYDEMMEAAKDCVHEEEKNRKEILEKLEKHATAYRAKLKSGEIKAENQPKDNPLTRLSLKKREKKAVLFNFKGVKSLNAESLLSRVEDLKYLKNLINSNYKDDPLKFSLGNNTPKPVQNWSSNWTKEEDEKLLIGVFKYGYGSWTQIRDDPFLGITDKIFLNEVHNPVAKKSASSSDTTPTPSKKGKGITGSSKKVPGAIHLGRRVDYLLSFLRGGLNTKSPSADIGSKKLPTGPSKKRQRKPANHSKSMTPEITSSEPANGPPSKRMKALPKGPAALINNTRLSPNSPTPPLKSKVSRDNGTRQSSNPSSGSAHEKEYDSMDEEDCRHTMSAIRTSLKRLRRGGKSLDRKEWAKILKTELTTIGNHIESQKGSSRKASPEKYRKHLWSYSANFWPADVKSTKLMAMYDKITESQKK

Protein translocase subunit SecA (Escherichia coli (strain K12)), sequence (P10408 whole entry): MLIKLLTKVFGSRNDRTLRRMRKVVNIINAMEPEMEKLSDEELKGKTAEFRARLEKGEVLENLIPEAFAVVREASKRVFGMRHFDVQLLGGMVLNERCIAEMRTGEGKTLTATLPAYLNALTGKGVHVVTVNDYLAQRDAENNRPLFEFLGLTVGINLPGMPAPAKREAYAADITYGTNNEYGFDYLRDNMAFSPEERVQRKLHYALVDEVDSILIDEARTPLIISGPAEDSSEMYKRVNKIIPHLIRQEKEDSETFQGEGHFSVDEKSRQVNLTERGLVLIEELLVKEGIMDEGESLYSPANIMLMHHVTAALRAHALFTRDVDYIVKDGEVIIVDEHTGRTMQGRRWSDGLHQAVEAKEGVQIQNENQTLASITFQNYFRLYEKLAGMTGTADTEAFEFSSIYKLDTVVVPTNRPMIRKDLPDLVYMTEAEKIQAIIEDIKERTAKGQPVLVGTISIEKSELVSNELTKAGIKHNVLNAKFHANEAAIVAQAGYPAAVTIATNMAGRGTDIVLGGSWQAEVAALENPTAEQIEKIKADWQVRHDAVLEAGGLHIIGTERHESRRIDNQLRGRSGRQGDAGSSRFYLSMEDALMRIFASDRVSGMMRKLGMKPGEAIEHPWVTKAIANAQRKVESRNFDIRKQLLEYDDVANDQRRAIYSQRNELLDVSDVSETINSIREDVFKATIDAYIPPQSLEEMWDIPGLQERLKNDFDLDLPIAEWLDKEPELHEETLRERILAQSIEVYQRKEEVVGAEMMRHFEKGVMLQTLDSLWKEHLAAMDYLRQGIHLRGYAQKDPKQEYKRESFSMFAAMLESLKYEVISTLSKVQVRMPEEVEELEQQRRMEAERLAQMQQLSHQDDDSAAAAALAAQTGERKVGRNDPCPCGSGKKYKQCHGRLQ

Row | Structure (SMILES) | Percent Effect [1] [%] | Percent Effect [2] [%] | Percent Effect [3] [%] | Percent Effect [4] [%] | Percent Effect (Trypanosoma cruzi) [%] | Percent Effect [5] [%] | Percent Effect [6] [%] | Percent Effect (Homo sapiens) [%] | Percent Effect [7] [%] | Percent Effect [8] [%] | Percent Effect [9] [%]
1 | CCn1cnnc1C1CCN(C(=O)c2cnc3ccccc3n2)CC1 | -1.53 | 5.26 | 5.47 | 3.25 | 5.75 | -11.8 | 13.7 | -15.4 | 0 | 2.6 | 1.06
2 | Fc1ccc(-c2cnc(CN3CCCC3Cn3cccn3)o2)cc1 (configuration not stated) | -4.06 | 7.59 | -2.14 | -12.9 | -4.82 | 7.22 | 12.7 | 24.8 | 2.46 | 13.9 | -1.62
3 | CC(C(=O)N1CCC(Nc2cccnn2)CC1)n1ccnc1 (configuration not stated) | -2.11 | 5.41 | -6.39 | 14.9 | 4.43 | -3.21 | 3.42 | 11.9 | 3.45 | 6.17 | -6.18
4 | O=C(NCc1ccc(-n2cncn2)nc1)c1ccoc1 | -8.93 | 0 | -18.3 | 31.6 | 11.6 | -10.4 | 0.901 | 3.65 | 4.43 | 18.5 | -15.1
5 | Cc1nc(C2CCCN(C(=O)c3scnc3C)C2)no1 (configuration not stated) | -3.05 | 6.94 | -13.5 | 8.6 | 4.76 | 1.77 | 14.2 | -0.897 | -1.05 | 2.56 | -2.17
6 | CN1CCN(C(=O)CC2CCN(CCc3ccccn3)CC2)CC1 | -2.81 | 5.2 | 3.53 | 5.15 | 5.58 | 4.84 | 3.48 | 9.07 | 6.67 | 18.8 | -17.3
7 | Cc1ccccc1C(=O)NCc1ccc(N2CCNC(=O)C2)cc1 | 1.43 | 5.41 | -9.32 | 6.76 | 1.16 | -14.8 | 14.3 | -13.4 | 15.3 | 17.1 | -3.63
8 | c1cnn(CC2CN(CCc3ccncc3)CCO2)c1 (configuration not stated) | 1.49 | 13 | 1.87 | -13.5 | -2.06 | 0.632 | 6.22 | 32 | 4.76 | 21.2 | -16.1
9 | Cc1csc(NC(=O)CN2CCC(c3ccnn3CCO)CC2)n1 | -4.67 | 25.3 | -7.88 | -3.79 | 4.06 | 0 | 9.42 | 47.6 | 8.37 | 26.6 | -7.33
10 | Cc1cnn(CCNCc2ccccc2OCc2cccnc2)c1 | -4.98 | -3.8 | 2.64 | 6.26 | -1.95 | 1.5 | 17 | 5.87 | 5.21 | 5.06 | -13
11 | Cc1cc(C)cc(NS(=O)(=O)c2cc3c(c(C(=O)O)c2)OCCO3)c1 | -4.74 | 6.33 | -7.57 | 3.67 | 0.308 | -5.38 | 15.4 | 2.08 | -10.4 | -5.06 | -26.1
12 | O=C(CCc1cscn1)NS(=O)(=O)c1ccc2c(c1)CCC2 | -5.7 | 15.3 | -13.9 | 36.9 | 7.29 | 22.5 | 3.33 | 5.07 | 3.16 | 15.4 | -4.74
13 | CC(=O)N1CCC2(CC1)COCCN2Cc1ccc(F)cc1 | -4.99 | 8.11 | 4.11 | -8.39 | -4.2 | -0.955 | 18.1 | -2.37 | -1.08 | 7.69 | -1.77
14 | CN(C)C(=O)N1CCN(CCn2nc3ccccn3c2=O)CC1 | 0.243 | 7.89 | 0.915 | -3.62 | -6.13 | 0 | 20.8 | 3.27 | 6.38 | 5.2 | -5.93
15 | O=C(c1cc(=O)[nH]c(=O)[nH]1)N1CCCCC1c1ccc(F)cc1 (configuration not stated) | 1.51 | 4.17 | 0.748 | -6.89 | -3.21 | 3.97 | 16.8 | -0.138 | 5.26 | 2.56 | -2.94
16 | Cc1ccc(C)c(-c2csc(N)c2C#N)c1 | -2.81 | -1.33 | -2.97 | 7.24 | 0.589 | -10 | 4.99 | 14.2 | -12.7 | -12.8 | 2.05
17 | CS(=O)(=O)NCCCN1CCCC1c1ccccc1 (configuration not stated) | -4.36 | 5.06 | -1.23 | 6.79 | 1.42 | 3.04 | 3.03 | -31.1 | 7.39 | 13.9 | -5.84
18 | CCc1ccccc1-n1cc(O)c(C(=O)N2CCCCC2)n1 | -2.01 | -29.7 | 5.9 | -1.13 | -4.36 | 0.185 | 4.85 | 20.6 | -23.8 | -45.1 | 2
19 | Cc1ccc(CNC(=O)Cn2ncc3c2c(C)nn3C)cc1 | 0.175 | 4 | 4.44 | 1.31 | -6.68 | -16.4 | 10.2 | 6.77 | 3.17 | 7.69 | -8.77
20 | CCn1nc(CC(C)C)cc1C(=O)N1CC[C@@H](O)C1 | -4.98 | 18.7 | -5.58 | 22.7 | 2.82 | 9.38 | 12.7 | -2.86 | 3.83 | 13.6 | 92.8
21 | CCOc1ccc(C2CC(=O)Nc3c2c(=O)nc2sccn32)cc1 (configuration not stated) | -6.79 | 17.3 | -2.62 | 8.5 | 1.97 | -6.51 | 9.06 | 7.35 | 4.23 | 7.69 | -13.3
22 | NC(=O)C1(c2cnccn2)CCCN1Cc1cc2ccccc2o1 (configuration not stated) | -2.52 | 6.76 | 11.2 | 3.94 | -1.78 | -2.09 | 14.2 | 1.46 | 9.68 | 16.9 | -6.96
